Assay [1] deals with Serine/threonine-protein kinase MRCK alpha (Homo sapiens) (UniProt Q5VT25). Conditions: at 0.1 µM.
Assay [2] shares this target. The conditions noted are these: at 1 µM.
Assay [3] has as its target Serine/threonine-protein kinase MRCK beta (Homo sapiens) (UniProt Q9Y5S2). Conditions: at 0.1 µM.
The target is the same in assay [4]. Conditions: at 1 µM.
Assay [5] concerns the target Ribosomal protein S6 kinase alpha-5 (Homo sapiens) (UniProt O75582). The conditions noted are these: at 0.1 µM.
The target is the same in assay [6]. The conditions noted are these: at 1 µM.
The target of assay [7] is Ribosomal protein S6 kinase alpha-4 (Homo sapiens) (UniProt O75676). The conditions noted are these: at 0.1 µM.
The target is the same in assay [8]. Conditions: at 1 µM.
In assay [9] the target is Ribosomal protein S6 kinase beta-1 (Homo sapiens) (UniProt P23443). Conditions: at 0.1 µM.
Assay [10] shares this target. The conditions noted are these: at 1 µM.
The target of assay [11] is T1, 3-phosphoinositide-dependent protein kinase 1 (Homo sapiens) (UniProt O15530).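 Further: values are mean inhibition of PDK1.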
T1 sequence (whole entry): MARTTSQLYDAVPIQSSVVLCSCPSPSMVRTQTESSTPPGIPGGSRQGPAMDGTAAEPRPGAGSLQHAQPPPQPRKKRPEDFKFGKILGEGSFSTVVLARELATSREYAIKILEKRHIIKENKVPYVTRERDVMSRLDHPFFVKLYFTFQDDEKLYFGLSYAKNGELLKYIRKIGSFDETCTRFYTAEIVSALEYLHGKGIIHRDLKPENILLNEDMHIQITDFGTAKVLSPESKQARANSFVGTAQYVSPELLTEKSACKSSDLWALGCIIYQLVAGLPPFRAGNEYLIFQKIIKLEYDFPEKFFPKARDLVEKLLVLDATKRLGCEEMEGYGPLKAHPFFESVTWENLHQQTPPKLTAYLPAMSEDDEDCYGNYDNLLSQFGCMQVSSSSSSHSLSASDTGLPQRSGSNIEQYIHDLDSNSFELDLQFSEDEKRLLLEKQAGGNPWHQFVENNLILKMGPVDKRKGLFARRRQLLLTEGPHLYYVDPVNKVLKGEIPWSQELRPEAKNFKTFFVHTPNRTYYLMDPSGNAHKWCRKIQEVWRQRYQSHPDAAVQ
Conditions: at 0.1 µM.

Assay [12] has as its target cAMP-dependent protein kinase catalytic subunit alpha (Homo sapiens) (UniProt P17612). The conditions noted are these: at 0.1 µM.
For assay [13] the target is unchanged. Conditions: at 1 µM.
In assay [14] the target is Protein kinase C alpha type (Homo sapiens) (UniProt P17252). The conditions noted are these: at 0.1 µM.
Assay [15] has the same target. The conditions noted are these: at 1 µM.
Assay [16] concerns the target Protein kinase C beta type (Homo sapiens) (UniProt P05771). The conditions noted are these: at 0.1 µM.
The target is the same in assay [17]. Conditions: at 1 µM.
In assay [18] the target is Protein kinase C eta type (Homo sapiens) (UniProt P24723). The conditions noted are these: at 0.1 µM.
The target is the same in assay [19]. The conditions noted are these: at 1 µM.
The target in assay [20] is Protein kinase C gamma type (Homo sapiens) (UniProt P05129). Conditions: at 0.1 µM.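 Further: values are mean percent inhibition of PKC gamma.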

Protein kinase C beta type (Homo sapiens), sequence (P05771 2-671 limits assumed): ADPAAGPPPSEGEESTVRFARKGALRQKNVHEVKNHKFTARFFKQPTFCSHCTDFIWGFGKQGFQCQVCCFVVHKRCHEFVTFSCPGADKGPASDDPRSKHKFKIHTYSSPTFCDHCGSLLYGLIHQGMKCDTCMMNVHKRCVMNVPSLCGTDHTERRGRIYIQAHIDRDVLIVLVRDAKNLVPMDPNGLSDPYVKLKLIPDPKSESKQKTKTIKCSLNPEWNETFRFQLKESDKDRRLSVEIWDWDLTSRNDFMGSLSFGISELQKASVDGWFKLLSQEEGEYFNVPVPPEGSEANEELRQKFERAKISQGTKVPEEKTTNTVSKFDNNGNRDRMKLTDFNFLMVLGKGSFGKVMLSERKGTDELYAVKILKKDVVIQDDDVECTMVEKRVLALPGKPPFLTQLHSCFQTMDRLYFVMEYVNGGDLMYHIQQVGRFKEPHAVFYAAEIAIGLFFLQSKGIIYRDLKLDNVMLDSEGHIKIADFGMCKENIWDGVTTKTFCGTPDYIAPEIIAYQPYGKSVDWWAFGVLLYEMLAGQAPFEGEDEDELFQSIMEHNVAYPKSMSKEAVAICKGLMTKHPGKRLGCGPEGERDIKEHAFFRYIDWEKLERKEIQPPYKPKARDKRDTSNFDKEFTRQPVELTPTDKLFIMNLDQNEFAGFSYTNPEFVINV
Protein kinase C eta type (Homo sapiens), sequence (P24723 whole entry): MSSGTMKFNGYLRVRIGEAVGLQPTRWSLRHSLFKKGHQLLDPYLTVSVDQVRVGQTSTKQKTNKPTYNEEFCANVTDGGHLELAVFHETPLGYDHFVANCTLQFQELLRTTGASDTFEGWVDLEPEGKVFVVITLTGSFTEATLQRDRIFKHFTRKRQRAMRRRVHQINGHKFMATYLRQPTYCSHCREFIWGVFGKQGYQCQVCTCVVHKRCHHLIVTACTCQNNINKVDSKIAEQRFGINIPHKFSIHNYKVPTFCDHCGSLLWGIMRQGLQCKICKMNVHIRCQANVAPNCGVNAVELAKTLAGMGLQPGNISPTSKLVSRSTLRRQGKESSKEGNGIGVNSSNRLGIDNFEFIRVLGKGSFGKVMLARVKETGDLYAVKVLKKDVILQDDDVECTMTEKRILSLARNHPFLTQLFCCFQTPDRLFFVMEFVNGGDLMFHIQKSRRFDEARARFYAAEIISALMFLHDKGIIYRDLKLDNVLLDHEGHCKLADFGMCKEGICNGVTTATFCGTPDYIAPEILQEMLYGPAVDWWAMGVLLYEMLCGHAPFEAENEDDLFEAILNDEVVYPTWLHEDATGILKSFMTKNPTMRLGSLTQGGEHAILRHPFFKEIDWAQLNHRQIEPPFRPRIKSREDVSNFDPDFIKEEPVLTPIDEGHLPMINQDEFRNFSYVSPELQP
Ribosomal protein S6 kinase alpha-4 (Homo sapiens), sequence (O75676 whole entry, looked up): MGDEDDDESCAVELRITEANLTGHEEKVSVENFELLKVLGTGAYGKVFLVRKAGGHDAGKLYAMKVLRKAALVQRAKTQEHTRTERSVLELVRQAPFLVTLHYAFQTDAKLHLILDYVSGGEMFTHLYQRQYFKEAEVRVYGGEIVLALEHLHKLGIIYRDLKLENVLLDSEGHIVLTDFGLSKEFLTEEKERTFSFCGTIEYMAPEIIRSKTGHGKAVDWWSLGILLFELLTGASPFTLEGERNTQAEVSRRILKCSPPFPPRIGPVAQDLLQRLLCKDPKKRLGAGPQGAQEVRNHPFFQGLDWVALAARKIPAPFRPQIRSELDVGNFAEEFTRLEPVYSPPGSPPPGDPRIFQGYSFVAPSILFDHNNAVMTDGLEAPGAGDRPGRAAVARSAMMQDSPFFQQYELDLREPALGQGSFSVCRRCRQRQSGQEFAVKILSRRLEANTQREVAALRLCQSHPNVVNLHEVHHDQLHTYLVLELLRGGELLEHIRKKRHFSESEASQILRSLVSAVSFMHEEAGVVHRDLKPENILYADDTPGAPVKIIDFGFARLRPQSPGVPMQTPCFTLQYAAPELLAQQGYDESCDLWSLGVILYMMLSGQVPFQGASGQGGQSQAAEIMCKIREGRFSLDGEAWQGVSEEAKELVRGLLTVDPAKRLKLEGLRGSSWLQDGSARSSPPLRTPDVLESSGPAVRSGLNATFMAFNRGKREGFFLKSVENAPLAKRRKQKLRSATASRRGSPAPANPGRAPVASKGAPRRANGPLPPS
Ribosomal protein S6 kinase alpha-5 (Homo sapiens), sequence (O75582 whole entry, looked up): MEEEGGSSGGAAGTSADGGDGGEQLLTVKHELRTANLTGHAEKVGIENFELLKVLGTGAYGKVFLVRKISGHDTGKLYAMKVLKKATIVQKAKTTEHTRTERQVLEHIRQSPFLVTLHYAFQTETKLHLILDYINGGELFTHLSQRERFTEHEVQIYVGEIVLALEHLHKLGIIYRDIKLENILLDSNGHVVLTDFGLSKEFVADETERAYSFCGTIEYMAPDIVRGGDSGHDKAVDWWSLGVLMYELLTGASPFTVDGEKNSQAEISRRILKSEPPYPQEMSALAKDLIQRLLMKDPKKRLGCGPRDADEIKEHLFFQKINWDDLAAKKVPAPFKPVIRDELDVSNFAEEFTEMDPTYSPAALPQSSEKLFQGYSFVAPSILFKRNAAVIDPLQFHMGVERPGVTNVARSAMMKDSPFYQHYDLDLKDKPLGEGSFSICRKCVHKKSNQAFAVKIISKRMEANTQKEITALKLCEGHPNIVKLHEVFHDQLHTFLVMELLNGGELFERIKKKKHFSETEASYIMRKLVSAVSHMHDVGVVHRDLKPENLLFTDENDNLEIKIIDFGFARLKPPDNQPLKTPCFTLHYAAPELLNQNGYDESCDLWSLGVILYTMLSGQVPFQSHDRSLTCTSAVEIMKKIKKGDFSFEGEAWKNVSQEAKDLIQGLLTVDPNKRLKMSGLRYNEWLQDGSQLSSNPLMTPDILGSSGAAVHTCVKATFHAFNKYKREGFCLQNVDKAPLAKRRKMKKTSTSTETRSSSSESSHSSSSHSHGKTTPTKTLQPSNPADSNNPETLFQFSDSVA
Serine/threonine-protein kinase MRCK beta (Homo sapiens), sequence (Q9Y5S2 whole entry): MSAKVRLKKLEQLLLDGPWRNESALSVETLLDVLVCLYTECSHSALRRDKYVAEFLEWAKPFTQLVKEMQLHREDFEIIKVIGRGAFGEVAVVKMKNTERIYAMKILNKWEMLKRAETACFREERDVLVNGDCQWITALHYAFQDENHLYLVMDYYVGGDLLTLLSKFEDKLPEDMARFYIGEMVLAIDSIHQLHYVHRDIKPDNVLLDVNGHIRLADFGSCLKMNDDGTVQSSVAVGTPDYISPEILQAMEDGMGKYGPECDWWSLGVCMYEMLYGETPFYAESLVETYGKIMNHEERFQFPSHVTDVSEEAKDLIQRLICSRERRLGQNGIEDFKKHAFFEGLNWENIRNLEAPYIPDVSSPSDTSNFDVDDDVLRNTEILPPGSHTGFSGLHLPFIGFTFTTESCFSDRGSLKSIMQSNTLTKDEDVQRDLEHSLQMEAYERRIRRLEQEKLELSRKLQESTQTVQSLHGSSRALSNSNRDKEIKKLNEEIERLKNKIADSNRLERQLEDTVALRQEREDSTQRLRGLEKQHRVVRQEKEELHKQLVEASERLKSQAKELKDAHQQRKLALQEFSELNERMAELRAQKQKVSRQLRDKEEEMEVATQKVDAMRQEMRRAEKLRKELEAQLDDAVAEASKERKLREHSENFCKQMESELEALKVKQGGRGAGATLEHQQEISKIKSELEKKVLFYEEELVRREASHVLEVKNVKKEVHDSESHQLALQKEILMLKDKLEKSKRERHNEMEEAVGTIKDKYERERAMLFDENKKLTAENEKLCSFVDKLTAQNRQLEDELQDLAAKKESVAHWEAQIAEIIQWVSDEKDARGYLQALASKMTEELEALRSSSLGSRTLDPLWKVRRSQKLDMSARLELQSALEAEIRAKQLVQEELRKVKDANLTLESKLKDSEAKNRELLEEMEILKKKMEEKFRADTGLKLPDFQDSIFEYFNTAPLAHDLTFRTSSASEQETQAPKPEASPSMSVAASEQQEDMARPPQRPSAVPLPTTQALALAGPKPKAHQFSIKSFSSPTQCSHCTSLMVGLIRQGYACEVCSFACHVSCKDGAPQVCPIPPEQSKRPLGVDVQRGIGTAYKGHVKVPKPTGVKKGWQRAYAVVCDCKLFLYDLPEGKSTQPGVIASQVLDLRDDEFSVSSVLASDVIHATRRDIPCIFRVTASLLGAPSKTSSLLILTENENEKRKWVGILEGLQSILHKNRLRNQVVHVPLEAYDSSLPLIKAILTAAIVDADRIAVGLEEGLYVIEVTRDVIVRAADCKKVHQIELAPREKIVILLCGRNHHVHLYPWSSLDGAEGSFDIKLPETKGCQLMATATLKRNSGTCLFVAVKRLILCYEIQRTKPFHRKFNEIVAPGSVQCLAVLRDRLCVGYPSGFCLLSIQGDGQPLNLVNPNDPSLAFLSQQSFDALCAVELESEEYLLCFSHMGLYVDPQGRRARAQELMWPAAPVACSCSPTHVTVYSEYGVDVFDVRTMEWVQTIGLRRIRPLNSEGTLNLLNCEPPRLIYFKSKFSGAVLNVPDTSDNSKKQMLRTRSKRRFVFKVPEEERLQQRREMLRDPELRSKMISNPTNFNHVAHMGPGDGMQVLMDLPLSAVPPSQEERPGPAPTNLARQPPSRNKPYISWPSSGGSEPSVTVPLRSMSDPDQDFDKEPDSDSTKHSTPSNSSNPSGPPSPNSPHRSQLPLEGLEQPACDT

`COC(=O)Nc1nc2cc(Oc3cccc(NC(=O)Nc4cc(C(F)(F)F)ccc4F)c3)ccc2[nH]1`: the inhibition in [1] was 0.87%; in [2], 0.69%; in [3], -0.19%; in [4], 2.03%; in [5], 0.09%; in assay [6], 1.11%. Also, the inhibition in assay [7] was -0.69%; in assay [8], 1.7%; in assay [9], -0.07%; in assay [10], 1.88%; in assay [11], 1.08%; in [12], 2.29%. Also, the inhibition came out at 4.75% in [13]; 0.42% in assay [14]; 0.96% in assay [15]; 0.04% in assay [16]; 2.71% in assay [17]; 0.61% in assay [18]. For the same compound, the inhibition in assay [19] was -1.2%; in assay [20] it was 1.08%.

Take `CC1=C(C(=O)Nc2ccc3[nH]ncc3c2)C(c2ccc3ccccc3c2)CC(=O)N1` (stereo not given): the inhibition in [1] worked out at 3.1%; in assay [2], 22.7%; in assay [3] it was 5.85%; in assay [4], 37.9%; in [5] it was 10.7%; in [6] it was 47.6%. Moreover, the inhibition in assay [7] was 6.16%; in assay [8], 34.1%; in assay [9], 2.41%; in assay [10], 21.4%; in [11], 2.2%; in assay [12], 7.18%. The inhibition in [13] came out at 45.9%; in [14] it was 1.26%; in assay [15], 1.61%; in [16], 1.81%; in [17], 0.44%; in [18], 4.97%. Moreover, the inhibition amounted to 14.1% in [19] and 0.67% in assay [20].

With `CCn1c(-c2nonc2N)nc2c(C#CC(C)(C)O)nc(OC[C@@H](N)c3ccccc3)cc21`, the inhibition in assay [1] was 12%; in [2], 48.2%; in assay [3], 11.1%; in assay [4] it was 48.5%; in [5] it was -5.71%; in assay [6] it was 8.99%. The inhibition in assay [7] stood at 1.92%; in [8], 19.7%; in [9] it was 5.44%; in assay [10] it was 36%; in [11] it was 0.47%; in assay [12], 77.5%. Moreover, the inhibition is 79.3% in assay [13]; -2.77% in [14]; 8.94% in assay [15]; 6.21% in assay [16]; 36% in assay [17]; 81.4% in assay [18]. Further, the inhibition in assay [19] was determined as 96.8%; in assay [20], 8.95%.

Turning to `CS(=O)(=O)CCNCc1ccc(-c2ccc3ncnc(Nc4ccc(OCc5ccccc5)c(Cl)c4)c3c2)o1`, the inhibition is -0.63% in assay [1]; -1.47% in assay [2]; 0.86% in [3]; 0.8% in assay [4]; -7.35% in [5]; -6.84% in assay [6]. The inhibition is 0.04% in [7]; 1.73% in [8]; 0.22% in assay [9]; 2.03% in [10]; -0.51% in assay [11]; -0.81% in [12]. In addition, the inhibition was 1.12% in assay [13]; 0.09% in assay [14]; -0.42% in assay [15]; -1.09% in assay [16]; -2.64% in [17]; 1.32% in [18]. For the same compound, the inhibition is -1.74% in assay [19] and 1.29% in assay [20].

In the case of `[O-][S+]1CCN(Cc2ccc(-c3ccc4ncnc(Nc5ccc(OCc6ccccc6)c(F)c5)c4c3)o2)CC1`, the inhibition in [1] is 0.13%; in assay [2], -0.47%; in [3] it was -0.5%; in [4], 0.8%; in [5] it was 1.59%; in assay [6], 1.41%. Besides, the inhibition in assay [7] was -0.07%; in [8] it was 2.42%; in assay [9], 0.52%; in assay [10] it was 0.86%; in assay [11], 2.01%; in assay [12], 0.99%. Also, the inhibition in assay [13] was 0.53%; in [14], 0.47%; in assay [15], 1.52%; in assay [16], -0.89%; in [17] it was -0.42%; in assay [18], 0.68%. Also, the inhibition in assay [19] is 0.14%; in assay [20], -0.39%.

Take `CCn1c(-c2nonc2N)nc2cnc(Oc3cccc(NC(=O)c4ccc(OCCN5CCOCC5)cc4)c3)cc21`: the inhibition in assay [1] was 6.6%; in assay [2] it was 42.3%; in assay [3], 17.8%; in assay [4], 59%; in assay [5], 66.8%; in [6], 78.1%. The inhibition in [7] was 56.7%; in assay [8], 76.7%; in [9], 84.6%; in assay [10], 93%; in assay [11], 2.08%; in [12] it was 17.5%. In addition, the inhibition stood at 65.8% in assay [13]; 3.09% in assay [14]; 34.1% in assay [15]; 37.3% in [16]; 64.2% in [17]; 71.2% in assay [18]. Further, the inhibition was found to be 94.9% in assay [19] and 13.9% in [20].

`CCn1c(-c2nonc2N)nc2cncc(C(=O)N3CC[C@H](N)C3)c21`: the inhibition in assay [1] turned out to be 14.5%; in assay [2], 68.7%; in assay [3], 23.1%; in assay [4], 67.2%; in assay [5], 67.9%; in assay [6], 81.4%. For the same compound, the inhibition in [7] came to 44.5%; in assay [8] it was 74.3%; in assay [9] it was 32.9%; in assay [10], 80.3%; in assay [11], 9.36%; in assay [12], 49.1%. The inhibition in assay [13] was 82.2%; in assay [14], 5.69%; in assay [15] it was 45.5%; in [16], 43.9%; in assay [17] it was 74.5%; in assay [18], 51.2%. The inhibition in assay [19] is 88.3%; in assay [20], 6.77%.

For `Cc1cc(O)cc(C)c1/C=C/c1cncc(-c2nn[nH]n2)c1`, the inhibition in assay [1] was -0.28%; in [2], -0.43%; in assay [3] it was 0.47%; in assay [4], 0.57%; in [5] it was 3.79%; in [6], 1.87%. For the same compound, the inhibition was 1.46% in [7]; 2.78% in [8]; 1.11% in assay [9]; 1.97% in assay [10]; 2.02% in assay [11]; -1.63% in assay [12]. Besides, the inhibition in [13] is -1.78%; in assay [14], -2.41%; in assay [15] it was -0.54%; in [16], 0.1%; in assay [17], 2.35%; in [18], 1%. Also, the values for the inhibition in assay [19] and in assay [20] were 5.67% and -3.08%, respectively.

`NC(=O)c1cccc(Nc2nccc(Nc3cccc4[nH]ncc34)n2)c1`: the inhibition was -0.16% in assay [1]; 2.18% in [2]; 0.71% in assay [3]; 3.5% in assay [4]; -3.36% in assay [5]; 2.78% in [6]. For the same compound, the inhibition in assay [7] is -1.85%; in [8] it was 1.24%; in assay [9] it was -1.61%; in [10], 4.1%; in assay [11], -1.42%; in assay [12], 7.26%. The inhibition in assay [13] is 10.7%; in assay [14] it was -0.39%; in assay [15], 14.6%; in assay [16], 0.67%; in [17], 2.07%; in [18], -3%. The figures for the inhibition in assay [19] and in assay [20] were 5.2% and 0.25%, respectively.

Regarding `O=C1NC(=O)C(c2ccc(Cl)cc2)=C1Nc1ccc(Cl)c(C(=O)O)c1`, the inhibition was -0.29% in assay [1]; -0.46% in [2]; 0.31% in [3]; -0.42% in assay [4]; -1.75% in assay [5]; -1.95% in assay [6]. Moreover, the inhibition in assay [7] is -2.17%; in assay [8], -1.54%; in assay [9] it was -1.54%; in [10] it was -1.25%; in assay [11], 0.12%; in [12] it was -1.8%. For the same compound, the inhibition in assay [13] was -1.57%; in assay [14], -0.02%; in [15], -0.11%; in assay [16], -1.13%; in assay [17], -0.89%; in assay [18] it was -3.26%. Besides, the figures for the inhibition in assay [19] and in [20] were -3.28% and 0.52%, respectively.

Consider `CC1=C(C(=O)Nc2ccc3[nH]ncc3c2)C(c2ccc(Cl)c(Cl)c2)CC(=O)N1` (stereo not given), for which the inhibition turned out to be 1.51% in [1]; 20.1% in assay [2]; 5.81% in assay [3]; 35% in [4]; 10.3% in assay [5]; 46.4% in [6]. Besides, the inhibition in assay [7] worked out at 7.4%; in assay [8], 39.1%; in assay [9], 3.83%; in assay [10], 25.2%; in [11] it was 3.64%; in [12], 7.32%. Besides, the inhibition in assay [13] was 43.1%; in assay [14], 0.41%; in assay [15] it was 1.24%; in assay [16] it was -1.01%; in [17], -0.1%; in [18], 0.22%. Further, the inhibition was determined as 14.1% in assay [19] and 1.51% in [20].
